Data reported in the supplement of paper PMC8285479.
“And” between values parts separate entries of the source, which are not always exact repeats. Equal values may be shown once. Where a name gives a salt, the structure may show the parent alone. ± gives the standard deviation of the averaged measurements. Whole data set: some 1,900 compounds, median “normalised cell viability (NPI; 0 = phenylarsine oxide control, 1 = DMSO control)” near 1, cut for the lowest 2% near 0.039. The sample as a whole holds a higher share of the lowest values than the screen did.

Tested on: NCI-H1944
Assay: normalised cell viability (NPI; 0 = phenylarsine oxide control, 1 = DMSO control) (fraction of DMSO control); NCI-H1944 is a non-small cell lung cancer line; higher = more viable cells (less compound toxicity)
Settings: 6 days
[1] = glucocorticoid arm: hydrocortisone 2.75 uM co-treatment, compound 1 µM
[2] = glucocorticoid arm: hydrocortisone 2.75 uM co-treatment, compound 5 µM
[3] = glucocorticoid arm: hydrocortisone 2.75 uM pre-treated 2 days and continued, compound 1 µM
[4] = glucocorticoid arm: hydrocortisone 2.75 uM pre-treated 2 days and continued, compound 5 µM
[5] = glucocorticoid arm: vehicle, compound 1 µM
[6] = glucocorticoid arm: vehicle, compound 5 µM
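Further: CTB read-out in 384-well plates, triplicate wells, NPI normalised per plate against 1 µM phenylarsine oxide (0) and 0.1% DMSO (1) controls.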

| Structure (SMILES) | normalised cell viability [1] | normalised cell viability [2] | normalised cell viability [3] | normalised cell viability [4] | normalised cell viability [5] | normalised cell viability [6] |
| --- | --- | --- | --- | --- | --- | --- |
| C[N+](C)(C)CC=O [Betaine aldehyde chloride] | 0.9877 ± 0.0021 | 0.993 ± 0.012 | 0.9913 ± 0.0081 | 0.993 ± 0.0085 | 0.9647 ± 0.0015 | 0.9803 ± 0.0015 |
| NC[C@@H](O)c1ccc(O)c(O)c1 [L(-)-Norepinephrine bitartrate] | 1 ± 0.018 | 0.971 ± 0.011 | 1 ± 0.021 | 0.968 ± 0.0085 | 0.98 ± 0.017 | 0.9767 ± 0.0011 |
| Nc1nc2c(nc(Br)n2C2OC3COP(=O)(O)O[C@@H]3C2O)c(=O)[nH]1 (some centres not stated) [8-Bromo-cGMP sodium] | 1.023 ± 0.0058 | 1.02 | 1.02 ± 0.01 | 1 ± 0.028 | 1.01 ± 0.011 | 1.01 ± 0.015 |
| CCc1ccc(OCc2ccccc2C(=O)Nc2ccc3nc(C)cc(N)c3c2)cc1 | 1.04 ± 0.011 | 0.00134 ± 0.00041 | 1.05 ± 0.017 | 0.00123 ± 0.00019 | 1.023 ± 0.0058 | 0.00113 ± 0.0006 |
| CCN(CC)CCCC(C)Nc1nc(C)cc(Nc2ccc3nc(C)cc(N)c3c2)n1 (configuration not stated) | 0.845 ± 0.0082 | 0.444 ± 0.019 | 0.888 ± 0.01 | 0.688 ± 0.036 | 1 ± 0.013 | 0.119 ± 0.0062 |
| Cc1cc([C@@H](C)Nc2ccccc2C(=O)O)c2nc(N3CCOCC3)cc(=O)n2c1 | 0.878 ± 0.043 | 0.764 ± 0.062 | 0.879 ± 0.023 | 0.791 ± 0.03 | 0.9667 ± 0.0091 | 0.899 ± 0.035 |
| CCCC(CCC)C(=O)NO [Valproic acid hydroxamate] | 1 ± 0.022 | 1.01 ± 0.022 | 1.01 ± 0.016 | 1.02 ± 0.016 | 0.9982 ± 0.0077 | 0.9988 ± 0.0092 |
| NC1CCN(O)C1=O (racemic) | 0.983 ± 0.011 | 0.999 ± 0.011 | 0.9857 ± 0.0051 | 0.984 ± 0.023 | 0.985 ± 0.013 | 0.98733 ± 0.00058 |
| CC(C)C[C@H](NC(=O)CNC(=O)c1cc(Cl)ccc1Cl)B(O)O | 0.978 ± 0.0095 | 0.886 ± 0.03 | 1.04 ± 0.01 | 1.04 ± 0.011 | 0.311 ± 0.032 | 0.0506 ± 0.0038 |
| CC(C)C[C@H](NC(=O)CNC(=O)c1cc(Cl)ccc1Cl)B1OC(=O)CC(CC(=O)O)(C(=O)O)O1 (some centres not stated) | 0.98 ± 0.014 | 0.835 ± 0.018 | 1.047 ± 0.0058 | 1.04 ± 0.015 | 0.263 ± 0.024 | 0.0378 ± 0.0053 |
| CCCCCCCCCCCCCCCCCCNC(=O)OCC(COP(=O)([O-])OCC[n+]1ccsc1)OC (configuration not stated) | 0.9967 ± 0.0035 | 1.02 ± 0.011 | 1.02 ± 0.024 | 1.01 ± 0.015 | 0.997 ± 0.0017 | 0.82 ± 0.33 |
| COc1ccc(CCNC[C@@H](O)c2ccc(O)cc2)cc1OC [R(-)-Denopamine] | 1.01 ± 0.01 | 1.017 ± 0.0058 | 1.02 ± 0.017 | 1.013 ± 0.0058 | 1.01 | 1.01 ± 0.014 |
| c1cncc(CN2CCC(n3ncc4c(N5CCOCC5)nc(-c5ccc6[nH]ccc6c5)nc43)CC2)c1 | 0.773 ± 0.022 | 0.532 ± 0.036 | 0.743 ± 0.027 | 0.615 ± 0.036 | 0.542 ± 0.035 | 0.24 ± 0.0038 |
| Cc1nc(Nc2n[nH]c3c2CN(C(=O)N[C@H](CN(C)C)c2ccccc2)C3(C)C)c2sccc2n1 | 0.832 ± 0.033 | 0.29 ± 0.072 | 1.05 ± 0.015 | 0.763 ± 0.02 | 0.12 ± 0.011 | 0.0302 ± 0.0031 |
| CC(C)CC(=O)Nc1n[nH]c2c1CN(C(=O)C1CCN(C)CC1)C2(C)C | 0.8357 ± 0.0074 | 0.369 ± 0.0055 | 0.968 ± 0.0056 | 0.962 ± 0.036 | 0.365 ± 0.023 | 0.0459 ± 0.004 |
| N=C1Sc2ccccc2C2=NCCCN12 | 1.017 ± 0.0058 | 1.01 ± 0.031 | 1.02 ± 0.011 | 0.86 ± 0.28 | 1.002 ± 0.0068 | 1.02 ± 0.015 |
| Cc1nc(N=Nc2ccc(C(=O)O)cc2)c(COP(=O)(O)O)c(C=O)c1O | 0.999 ± 0.0017 | 0.998 ± 0.02 | 1.01 ± 0.01 | 1.005 ± 0.0087 | 0.9937 ± 0.0085 | 1 ± 0.016 |
| CN(C)CCCCSC(=N)N | 1.001 ± 0.0081 | 1.01 ± 0.011 | 1.02 ± 0.026 | 1.02 ± 0.011 | 0.9953 ± 0.0064 | 0.9883 ± 0.005 |

| Structure (SMILES) | normalised cell viability [1] | normalised cell viability [2] | normalised cell viability [3] | normalised cell viability [4] | normalised cell viability [5] | normalised cell viability [6] |
| --- | --- | --- | --- | --- | --- | --- |
| O=C(CCCCCCNC(=O)c1cnc(N(c2ccccc2)c2ccccc2)nc1)NO [Rocilinostat (ACY-1215)] | 0.9393 ± 0.0064 | 0.966 ± 0.011 | 0.944 ± 0.015 | 0.945 ± 0.018 | 0.9923 ± 0.0021 | 0.918 ± 0.0096 |
| O=C(CCCCCCC(=O)NO)NO [Suberoyl bis-hydroxamic acid] | 0.958 ± 0.024 | 0.833 ± 0.053 | 0.968 ± 0.021 | 0.868 ± 0.04 | 1.005 ± 0.0057 | 0.9962 ± 0.0093 |
| O=C(CCCCCCNC(=O)c1cnc(N(c2ccccc2)c2ccccc2)nc1)NO | 0.9803 ± 0.0098 | 0.922 ± 0.018 | 0.996 ± 0.021 | 0.9343 ± 0.0021 | 1.01 ± 0.01 | 0.9873 ± 0.0071 |
| NC(=S)c1ccc[n+]([C@@H]2O[C@@H](COP(=O)([O-])OP(=O)(O)OC[C@H]3O[C@@H](n4cnc5c(N)ncnc54)C(OP(=O)(O)O)[C@H]3O)C(O)C2O)c1 (some centres not stated) [Thio-NADP sodium] | 1.013 ± 0.0058 | 1.01 ± 0.026 | 1.03 ± 0.021 | 0.998 ± 0.013 | 1.013 ± 0.0058 | 1.013 ± 0.0058 |
| CC(C)c1cc(-c2ccc(F)c3ccccc23)nc(N)n1 | 0.9813 ± 0.0081 | 0.9787 ± 0.005 | 0.991 ± 0.018 | 0.993 ± 0.013 | 0.984 ± 0.025 | 1.001 ± 0.0079 |
| COc1ccc(Cl)cc1NC(=O)Nc1cc(C)nc2ccccc12 | 1.01 and 1.02 | – | – | – | 1 and 1.01 | – |
| Cc1cc(Nc2ccc(NC(=O)c3ccc(Nc4ccnc5ccccc45)cc3)cc2)nc(N)n1 | 0.99 ± 0.017 | -0.000696 ± 0.0048 | 0.9783 ± 0.0035 | 0.492 ± 0.5 | 1.006 ± 0.0075 | 0.000819 ± 0.0006 |
| CNCc1ccc(C)c(NC(=O)c2ccc(Nc3nc(-c4ccccc4)c4ccccc4n3)cc2)c1 | 0.965 ± 0.017 | 0.939 ± 0.017 | 0.9953 ± 0.0021 | 0.959 ± 0.015 | 0.991 ± 0.0027 | 0.988 ± 0.011 |
| O=C(O)C=C1CCCc2ccccc2C1O (configuration not stated) | 0.987 ± 0.012 | 0.948 ± 0.026 | 0.987 ± 0.02 | 0.994 ± 0.044 | 0.983 ± 0.0069 | 0.987 ± 0.01 |
| Cc1cc(Cn2cnc3c2C[C@@H](C(=O)O)N(C(=O)C(c2ccccc2)c2ccccc2)C3)ccc1N | 1.03 ± 0.01 | 1.01 ± 0.022 | 1.023 ± 0.0058 | 1.01 ± 0.014 | 1.027 ± 0.0058 | 1.02 |
| Cc1cc2c(cc1Cl)N(C(=O)Nc1cccc3ncccc13)CC2 | 0.985 ± 0.011 | 0.965 ± 0.015 | 1 ± 0.016 | 1.03 ± 0.084 | 0.9793 ± 0.0086 | 0.992 ± 0.007 |
| Cn1ccc2cc3c(cc21)CCN3C(=O)Nc1cccnc1 | 1.02 ± 0.011 | 1.01 ± 0.018 | 1.05 ± 0.021 | 1.02 ± 0.017 | 1.03 ± 0.011 | 1.01 ± 0.01 |
| COc1cc2c(cc1C(F)(F)F)N(C(=O)Nc1cc(F)cc(-c3cccnc3)c1)CC2 | 0.994 ± 0.017 | 0.0391 ± 0.01 | 1.02 ± 0.01 | 0.903 ± 0.021 | 0.974 ± 0.028 | 0.00107 ± 0.00012 |
| COc1ccc2cc(-c3nc(-c4ccc([S+](C)[O-])cc4)[nH]c3-c3ccncc3)ccc2c1 (configuration not stated) [Tie2 kinase inhibitor] | 1 ± 0.016 | 1.002 ± 0.0072 | 0.992 ± 0.0087 | 1 ± 0.018 | 0.997 ± 0.0017 | 0.9943 ± 0.0098 |
| CN1CCc2c(c3ccccc3n2Cc2ccc(C(=O)NO)cc2)C1 [Tubastatin A HCl] | 0.9623 ± 0.0086 | 0.859 ± 0.016 | 0.967 ± 0.0035 | 0.913 ± 0.025 | 0.999 ± 0.01 | 0.9903 ± 0.0042 |
| CN1CCc2c(c3ccccc3n2Cc2ccc(C(=O)NO)cc2)C1 [Tubastatin A] | 0.984 ± 0.013 | 0.983 ± 0.026 | 0.983 ± 0.023 | 1.01 ± 0.023 | 0.991 ± 0.011 | 0.9927 ± 0.0063 |
| Cn1cc(C(=O)OCC2CCN(CCNS(C)(=O)=O)CC2)c2ccccc21 | 1.01 ± 0.01 | 0.997 ± 0.014 | 1.02 ± 0.011 | 1.03 ± 0.014 | 1.017 ± 0.0058 | 1.023 ± 0.0058 |
| NS(=O)(=O)c1cc(C(=O)O)c(NCc2ccco2)cc1Cl [Furosemide] | 1.002 ± 0.0076 | 0.9983 ± 0.0029 | 0.999 ± 0.011 | 0.995 ± 0.015 | 0.984 ± 0.002 | 0.9897 ± 0.0047 |
